Bioassay records (PubChem BioAssay)
HCV inhibitor: inhibitors of hepatitis C virus infection. Potency, µM (titrated, usually from 41.8 µM), for inactives: at the top dose activity change, negative = inhibition, hits mostly inhibitors. hit rate 3.4% among 340,000. Huh7.5.1 HCVcc-Cre infection, luciferase reporter, 44 h; active = well fitted inhibition curve with a large enough effect; inconclusive = small, poorly fitted or top-dose-only effect, or another doubt; inactive = no such curve, though single readings can be large or run the other way; also: potency is read from the fitted curve at half-maximal effect; % is scaled to controls: 0 for no effect and ±100 for the full control effect
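Whole-lifecycle infectious HCVcc-Cre system; cells 1,000/well, compound then virus (~0.5 moi) added 4 h after plating, 44 h culture. Luciferase read 15 sec following 15 min substrate incubation, room temp.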
FMDV antiviral: foot and mouth disease virus antiviral activity; hit rate 1.2% among 410,000; Potency, µM (series often up to 57.9 µM), inactives show at the highest dose activity change, negative = inhibition, usual class: inhibitors; FMDV antiviral cell-based qHTS; calls by dose curve; tested in HEK293T cells; also: read-out not given here; potency is read from the fitted curve at half-maximal effect; % is scaled to controls: 0 for no effect and ±100 for the full control effect; nearly all actives have a fitted effect of over 45% in size
SARS PLpro yeast: inhibitors of SARS-CoV papain-like protease in yeast; AID 485353; Potency, µM (doses to about 32.9 µM), inactives show top-dose activity, positive = growth rescue, actives largely listed as activators; hit rate 0.19% among 330,000; S. cerevisiae expressing SARS-CoV PLpro, growth rescue; calls by dose curve; also: potency is read from the fitted curve at half-maximal effect; 0% is about no effect; nearly all actives have a fitted effect of over 55% in size
HCMV inh: inhibitors of human cytomegalovirus; HFF cells, HCMV-luciferase reporter, 72 h; hits give low values; activity change, negative = inhibition, % at 57.5 µM; hit rate 4.5% among 410,000; in the data active = activity change below about -60%; inconclusive = no clear call, values can overlap the other calls; inactive = above about -39%; also: % is scaled to controls: 0 for no effect and ±100 for the full control effect
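Compounds were evaluated in HFFs infected with an HCMV luciferase reporter virus (MOI 1 PFU/cell). Luciferase in lysates collected 72 h post infection served as the replication measure.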
Lassa entry inh: inhibitors of Lassa virus binding or cell entry. Lassa virus pseudotype entry inhibition, cell reporter. Potency, µM (series often up to 37.9 µM), inactives show top-dose activity change, negative = inhibition, actives largely listed as inhibitors. hit rate 1.2% among 300,000. AID 540256; calls by dose curve; tested in HEK293 cells; also: potency is read from the fitted curve at half-maximal effect; % is scaled to controls: 0 for no effect and ±100 for the full control effect; nearly all actives have a fitted effect of over 50% in size
MARV entry inh: inhibitors of Marburg virus binding or cell entry; Potency, µM (highest dose often 37.8 µM), for the others: at the top dose activity change, negative = inhibition, usual class: inhibitors; Marburg virus pseudotyped entry inhibition, cell reporter; hit rate 1.8% among 300,000; calls by dose curve; tested in HEK293 cells; also: potency is read from the fitted curve at half-maximal effect; % is scaled to controls: 0 for no effect and ±100 for the full control effect
Numbers without * were called inactive; ? = inconclusive; . = not tested or not shown; [ ] = remark or other dose. Most compounds without a hit are left out; they make up all but 8% or so of the library.

SMILES | HCV inhibitor | FMDV antiviral | SARS PLpro yeast | HCMV inh | Lassa entry inh | MARV entry inh
CCn1c2ccccc2c2cc(/C=N/NC(=O)c3cccc(C)c3)ccc21 | ? | -10% | -1% | 20 | -27% | ?
CC(C)CN1CCN(C2CCN(C(C)C)CC2)C(CCO)C1 (stereo not given) | . | . | 1% | . | . | .
CC(=O)OCCNc1cc(SCc2ccco2)c2nonc2c1[N+](=O)[O-] | ? | 32µM* | 5% | . | 0% | ?
Cc1nnc2c(N3CCN(c4ccc(F)cc4)CC3)nc3ccc(C(=O)c4ccccc4)cc3n12 | . | 6% | . | 0 | -3%[46.1 µM] | .
O=C(NCc1ccccn1)c1cccc(S(=O)(=O)N2CCc3ccccc32)c1 | ? | -11% | 1% | 8 | -26% | -27%
C=CC[C@@H](CC(=O)N(CCO)Cc1ccccc1)C(=O)N[C@@H](COC(=O)[C@@H](CC=C)Cc1ccc(F)cc1)Cc1c[nH]c2ccccc12 | ? | 0% | 1% | 51 | . | .
CN(C)c1ccc(-c2ccnc3c2CC(C)(C(=O)Nc2cccc(OC(F)(F)F)c2)O3)cc1 (stereo not given) | . | -3% | . | 8 | . | .
CCc1ccc2c(c1)C1(NN=C(c3ccc(C)cc3)S1)C(=O)N2 (stereo not given) | 10µM* | -24% | -116% | -101* | 3% | ?
CCOc1cc(CNc2ccc3c(c2)OCCO3)cc(Br)c1OCC | 2µM* | 32µM* | -8% | -86* | -22% | ?
O=C(NC1=C(Cl)CCCC1)NC1CCCCC1Cl (stereo not given) | . | . | . | . | . | 12%[46.1 µM]
CCc1nn(C(C)C(=O)N2CCc3ccccc3C2)c(=O)c2cc3occc3n12 (stereo not given) | 17% | 4% | 1% | -15 | -15% | -9%
Cn1nnnc1Sc1ncnc2scc(-c3cccc4ccccc34)c12 | . | ? | 2% | ? | . | .
COc1cc(C2c3c(-c4cc(C)cc(C)c4O)n[nH]c3C(=O)N2CCCO)cc(OC)c1OC (stereo not given) | -10% | -17% | -1% | 38 | 8.2µM* | 3%
O=C(CN1C(=O)/C(=C\C=C\c2ccccc2)SC1=S)Nc1ccc(F)cc1 | -16% | 1% | 19% | -30 | ? | -1%
CC(C)N1CCC(=NNc2ccc(S(=O)(=O)N3CCOCC3)cc2[N+](=O)[O-])CC1 | 3% | -7% | -18% | ? | -4% | 9%
O=C1C=C(N2CCCCC2)c2ccccc2C1=O | 7.1µM* | 22µM* | . | -97* | 8.9µM* | ?
CC(C)N1CCC(N2CCN(Cc3ccc(-c4ccc(Cl)cc4)o3)CC2CCO)CC1 (stereo not given) | 4µM* | -15% | 2% | 29 | ? | 3.2µM*
COc1ccc(CCNC(=O)C(=O)NCCC2CCCCN2S(=O)(=O)c2ccccc2)cc1 (stereo not given) | -5% | ? | 0% | ? | ? | 0%
COc1ccc(-c2cc(C(F)(F)F)n3nc(C(=O)Nc4sc5c(c4C(=O)OC(C)C)CCC(C)C5)cc3n2)cc1 (stereo not given) | . | -18% | . | -10 | 10%[46.1 µM] | .
CC(C)(C)n1nnnc1C(C1CC1)N1C(=O)C(=O)c2ccccc21 (stereo not given) | . | . | . | -77* | . | .
Cc1ccc(N(C)C(=O)Cn2nc(Cc3ccncc3)c3ccccc3c2=O)cc1C | . | -10% | . | ? | 24%[46.1 µM] | -13%[46.1 µM]
Cc1ccc(/C=N/NC(=O)c2cc(-c3ccc(C)o3)[nH]n2)cc1 | ? | -7% | -4% | 14 | ? | ?
Clc1ccc2nc3ccccn3c2c1 | 10µM* | 24% | -27% | 8 | 22% | -3%
COc1ccc(OC)c(CCNC(=O)c2cc3c(=O)oc4ccc(C)cc4c3s2)c1 | . | -13% | . | -6 | 10%[46.1 µM] | -28%[46.1 µM]
Cn1ncc2c(NCc3ccc(F)cc3)ncnc21 | . | -9% | . | 0 | 9%[46.1 µM] | .
SMILES | HCV inhibitor | FMDV antiviral | SARS PLpro yeast | HCMV inh | Lassa entry inh | MARV entry inh
CC1(C(=O)Nc2ccc(Cl)c(C(F)(F)F)c2)Cc2c(-c3ccc(C(N)=O)cc3)ccnc2O1 (stereo not given) | . | ? | . | -62* | . | .
COC(=O)c1c(-c2ccccc2)noc1-c1ccccc1 | ? | 37% | . | 15 | -3% | 10%[46.1 µM]
Cc1cc2c(cc1S(=O)(=O)NCc1ccc(F)cc1)OCCN2C | . | 66% | . | -25 | 13%[46.1 µM] | .
Cc1cc(Br)ccc1OCCCCNCCO | 10µM* | -8% | 8% | -13 | -12% | ?
COCCN1CCN(c2cc(-c3ccccc3)nc3cc(-c4cccc(F)c4)nn23)CC1 | 10µM* | 14µM* | -4% | -18 | ? | ?
O=C(C1=C[C@@H](c2ccc(C(F)(F)F)cc2)C[C@@H](OCc2ccc(CO)cc2)O1)N1CCN(Cc2ccc3c(c2)OCO3)CC1 | ? | ? | 0% | 5 | . | .
Cc1ccc(-n2cc(-c3ccccc3)c3c(=O)[nH]cnc32)cc1 | 10% | 7% | -10% | -5 | 15µM* | -28%
CCCCCCCCCCCCCCCC[n+]1cccc(C(=O)N(CC)CC)c1 | 6% | -24% | -67% | -31 | 11µM* | 7.1µM*
CCc1ccc(NC(=O)c2ccc(F)c(S(=O)(=O)NCC3COc4ccccc4O3)c2)cc1 (stereo not given) | ? | -27% | -3% | -91* | 16µM* | 12µM*
Clc1ccc(CN2C3=NCCN3c3ccccc32)cc1 | 13µM* | 0% | -4% | 13 | -21% | ?
CN1CCN(S(=O)(=O)c2ccc(N(C)Cc3ccc(OC(F)F)cc3)c([N+](=O)[O-])c2)CC1 | 11µM* | ? | -4% | ? | -14% | ?
CCCCOc1ccc(S(=O)(=O)Nc2cccc(-c3ccc(N4CCOCC4)nn3)c2)cc1 | . | 31% | . | 86 | -9%[46.1 µM] | .
O=C(O)c1ccc(/C=C2\COc3ccccc3C2=O)cc1 | -5% | 22µM* | 1% | 33 | ? | ?
CCc1ccc(NC(=O)Cn2c(=O)n(-c3cc(C)cc(C)c3)c(=O)c3oc4ccccc4c32)cc1 | . | -1% | . | ? | -5%[46.1 µM] | .
COc1cc(C2=NOC(C(=O)NCc3ccc(F)cc3)C2)cc(OC)c1OC (stereo not given) | ? | -9% | 1% | -84* | -15% | ?
COc1ccc2cc([C@H](C#N)C3CCCC3)ccc2c1 | . | . | . | -9 | . | .
COc1cc(NC(=O)c2ccc(S(=O)(=O)N(C)c3ccccc3OC)cc2)cc(OC)c1 | 11µM* | 20% | -4% | -23 | ? | ?
O=[N+]([O-])c1ccc(S(=O)(=O)N2CCN(Cc3c[nH]c4ccccc34)CC2)cc1 | 22µM* | -13% | 6% | 61 | 8% | -19%
CS(=O)(=O)N1CCN(c2ccc(NC(=S)NC(=O)c3ccccc3[N+](=O)[O-])cc2)CC1 | 13µM* | ? | -6% | -30 | ? | -30%[46.1 µM]
COc1ccc(/C=C/C(=O)CC(=O)/C=C/c2cccc(O)c2OC)cc1O | . | -3% | . | . | . | .
CCCCOc1ccc(C(=O)N2CCCC2)cc1 | 1% | 24% | -11% | 110 | ? | ?
Cn1cnc2c(=O)oc3ccc(S(=O)(=O)N4CCN(c5cccc(Cl)c5)CC4)cc3c21 | . | -13% | . | 15 | -3%[46.1 µM] | .
